The whole screen tested about 330,000 compounds, of which about 7,300 (2.2%) were called active. The entries come from a sample that favours actives as a whole. A number with no mark means an inactive call.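 The calls were made as follows: active = inhibition of at least 40%; inactive = the rest.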
experiment: growth inhibitors of tim10-1 mutant yeast, primary screen, luminescence, uHTS (AID 463190);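 also: mutant grown at 25 °C; 0% = DMSO wells with yeast and 100% = wells holding no yeast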; details: S. cerevisiae tim10-1 ts strain growth, BacTiter-Glo, 24 h; at 20 µM; active compounds read high

SMILES	inhibition
O=S(=O)(/N=C(/Nc1ccccn1)c1ccccc1)c1ccc(Cl)cc1	20.8%
CC(CNS(=O)(=O)c1ccc(Br)cc1)CN(C)C (stereo unspecified)	6.17%
CCOC(=O)c1[nH]c2c(c1-c1ccccc1)C(=O)CC(c1ccc(Cl)cc1)C2 (stereo unspecified)	11.7%
Cc1nc(-c2ccc(Cl)cc2)sc1C(=O)NN	-3.83%
O=C(CN1CCN(Cc2ccc(F)cc2Cl)C1=O)NCc1cccs1	12.6%
O=S(=O)(Nc1ccc2[nH]ncc2c1)c1ccccc1Cl	6%
O=C(Cc1ccccc1)Nc1ccc(C(=O)Nc2ccccc2C(=O)O)cc1	1.08%
C[N+]1(CC(O)COc2ccccc2)CCN(C(=O)c2ccc([N+](=O)[O-])cc2)CC1 (stereo unspecified)	-0.233%
O=C(CCc1nc2ccccc2c(=O)[nH]1)OCC(=O)c1cccc(Cl)c1	18.5%
COc1ccc(OC)c(S(=O)(=O)n2c([N+](=O)[O-])cnc2C)c1	13.3%
O=C(CN1CCCC1)Nc1sc2c(c1C(=O)Nc1ccccc1)CCCC2	2.11%
Cc1ccccc1OCC(=O)NCC(=O)OCC(=O)c1ccc2ccccc2c1	18.3%
O=S(=O)(c1cccs1)N1CCN(CCOc2ccccc2)CC1	8.64%
CSc1nnc2ccc(-c3ccc(C)cc3)nn12	45.7% (active)
O=C(Cc1ncc(C(F)(F)F)cc1Cl)Nc1cccc(Br)c1	47.5% (active)
CN(CC(=O)NCCc1ccc(S(N)(=O)=O)cc1)CC(=O)Nc1ccc(F)c(F)c1F	0.849%
O=C1c2ccccc2S(=O)(=O)N1CC(O)Cn1c2ccccc2c2ccccc21 (stereo unspecified)	60.7% (active)
CCOC(=O)c1[nH]cnc1C(=O)Nc1ccccc1C	11.6%
OCc1nc(CO)n(Cc2ccccc2)n1	4.38%
CCOC(=O)c1ccc(N2C(=O)CC(N3CC(C)OC(C)C3)C2=O)cc1 (stereo unspecified)	29.9%
COc1ccc2nc(NC(=O)[C@@H]3CCCN3C(=O)c3cccs3)sc2c1	45.4% (active)
COc1cc(NS(=O)(=O)c2ccc3ccccc3c2)c2ncccc2c1	40.5% (active)
O=C(O)C1CCN(c2ccc([N+](=O)[O-])cc2[N+](=O)[O-])CC1	4.89%
O=C(NCCc1ccc(F)cc1)c1ccc(S(=O)(=O)N2CCCCC2)cc1	41.8% (active)

SMILES	inhibition
Cc1cccc(NC(=S)NC23CN4CN(CN(C4)C2)C3)c1	10%
CN(C)CCCO/N=C(\c1ccccc1)c1ccncc1	-3.73%
COc1ccc(-c2cnc(SCCNC(=O)c3ccc4c(c3)OCO4)[nH]2)cc1	-13.2%
CCNC(=S)N(CCc1c(C)[nH]c2ccc(C)cc12)Cc1ccco1	45.6% (active)
CCN(CC)CCN(C(=O)c1cccc([N+](=O)[O-])c1)c1nc2ccc(OC)cc2s1	12.5%
CN[C@H](C(=O)NC[C@H]1O[C@@H](n2cnc3c(N)ncnc32)[C@H](O)[C@@H]1O)[C@@H](C)OCc1ccccc1	0.16%
O=C(NCc1ccccc1Cl)c1csc2c1CCCCC2	12.3%
COc1cc2sc(C)nc2cc1C	13.3%
O=C(Cc1c(F)cccc1Cl)Nc1ncc([N+](=O)[O-])s1	32.8%
N/C(=N\OC(=O)c1cc(-c2ccccc2)nc2ccccc12)c1ccncc1	57.4% (active)
O=C(OCC(=O)N1CCN(c2ccccc2)CC1)c1ccc([N+](=O)[O-])s1	11.9%
CC(C)Oc1ccc(Cc2n[nH]c(=S)n2Cc2ccccc2)cc1Cl	-6.21%
CCOC(=O)c1c(C)oc2cc(Sc3ccccc3)c(O)c(O)c12	34.3%
Cn1nc(C(F)(F)F)c(C(=O)Nc2cccc(C(F)(F)F)c2)c1SCc1ccc(Cl)cc1	36%
CC1CCC2(CC1)NC(=O)N(CC(=O)c1ccc3c(c1)OCO3)C2=O (stereo unspecified)	-17.1%
CSc1ccccc1NC(=O)COC(=O)CCCOc1ccc(C)cc1	7.06%
CCCC1CCC(=NNC(=S)NCCc2ccccc2)CC1 (stereo unspecified)	-25.5%
COc1ccc(Cc2nnc(NC(=O)c3cc(OC)c(OC)c(OC)c3)s2)cc1OC	8.1%
O=C1C=C(c2cc(C(F)(F)F)cc(C(F)(F)F)c2)C[C@@H](c2ccc3c(c2)OCO3)C1	-2.52%
CC(C)(C)n1c(=O)[nH]c2c(c1=O)CCC2	-3.65%
CC(C)OC(=O)c1sc2nc3c(cc2c1N)C(=O)CCC3	-8.03%
CN(C(=O)CCN1C(=O)/C(=C/c2ccccc2F)SC1=S)C1CCS(=O)(=O)C1 (stereo unspecified)	6.93%
CCOC(=O)Cc1csc(SCC(=O)Nc2ccc(C)cc2F)n1	18.9%
O=S(=O)(O)CCN1CCOCC1	6.54%

SMILES	inhibition
COc1ccccc1CCNC(=O)c1c(C)nn(CC(C)C)c1Cl	16.6%
Nc1ccccc1Sc1ccc(C(F)(F)F)cc1[N+](=O)[O-]	40.4% (active)
CCOc1ccccc1Oc1cn[nH]c1-c1ccc(OC)cc1O	-13%
Oc1c(CN2CCCC2)cc(COCc2ccccc2)c2cccnc12	14.6%
C/C(=N/NC(=O)c1cc(Cl)ccc1O)C12CC3CC(CC(C3)C1)C2	50.7% (active)
COc1ccc(NC(=O)c2ccc(C#CC(C)(C)O)cc2)cc1	9.08%
CCOc1ccc(NS(=O)(=O)c2cc(C)c(C)cc2C)cc1	1.28%
Cc1ccc(Oc2nc(-c3ccccn3)nc3ccccc23)cc1	44.9% (active)
CCOC(=O)N1CCN(C(=O)c2cc3c(-c4ccc(Cl)cc4)nn(C)c3s2)CC1	40.4% (active)
COCCNC(=S)N(CCc1c(C)[nH]c2ccc(C)cc12)Cc1cccnc1	11.6%
NS(=O)(=O)c1cc2c(cc1Cl)NC(C(Cl)Cl)NS2(=O)=O (stereo unspecified)	0.045%
CCOc1ccccc1N1CCN(C(=O)c2ccc3[nH]c(C)c(C)c3c2)CC1	48.8% (active)
CCN(CC(=O)NCc1cccs1)c1nnnn1-c1ccccc1	-19.2%
COc1cc(SC)ccc1C(=O)N(Cc1ccccc1)c1ccccc1	26.9%
COC(=O)c1c(C(=O)OC)c2n(c1C)CCS2	-20.7%
Cc1sc2nc(CC(N)=O)[nH]c(=O)c2c1-c1ccccc1	6.26%
CC(C)C(OC(=O)c1cccs1)C(=O)NC1CCCCC1 (stereo unspecified)	14.5%
O=C(O)CC12CC3CC(C1)CC(n1ncc(NCc4ccc(F)cc4)c(Cl)c1=O)(C3)C2	0.72%
CCc1nn(CCCC(=O)NCc2ccc(C)cc2)c(=O)c2cc3occc3n12	31.1%
Cc1[nH]c2ccccc2c1C(=O)C(C)Sc1nnc(C2CC2)o1 (stereo unspecified)	-11.7%
COc1ccc(-c2nnc(SCC(=O)c3ccco3)n2-c2ccccc2)cc1	23.4%
COc1ccc(/C(N)=N/OC(=O)CCCc2ccccc2)cc1	45.1% (active)
COc1ccccc1N1CCN(C(=O)c2ccc(Cl)c(S(=O)(=O)N3CCCC3)c2)CC1	22%
NC(=O)c1sc2nc3c(c(-c4ccccc4)c2c1N)CCC3	41.3% (active)

SMILES	inhibition
CN=C1C=C/C(=N/N=c2\ccn(O)cc2C)C=C1C	16.6%
CCc1ccc(NC(=O)NC(C)c2ccc3c(c2)OCO3)cc1 (stereo unspecified)	2.45%
CC(C(=O)O)n1cnc2sc3c(c2c1=O)CCCC3 (stereo unspecified)	2.4%
O=C1OC(/C=C/c2ccccc2)=NC/1=C/c1ccco1	45.5% (active)
O=C(O)c1cc([N+](=O)[O-])c(Nc2cccc3ccccc23)c([N+](=O)[O-])c1	7.28%
Cc1cc(Nc2ccccc2)n(C(=O)c2ccc(N)cc2)n1	50.1% (active)
COc1ccc(/C=N/Nc2ncnc3sc4c(c23)CCCC4)cc1O	40.7% (active)
Cc1noc(C)c1CCC(=O)N1CCCC(CO)(Cc2ccccc2)C1 (stereo unspecified)	-14.1%
C=CCn1c(SCC(=O)Nc2ccc(NC(C)=O)cc2)nc2sc(C)c(C)c2c1=O	15.8%
O=C(C1CCCN(S(=O)(=O)c2ccccc2)C1)N1CCN(c2ccc(F)cc2)CC1 (stereo unspecified)	17.6%
CCOc1cc(C(=O)Nc2ncccn2)cc(OCC)c1OCC	8.23%
Cc1cc([N+](=O)[O-])c(-c2ccc(/C=N/n3cnnc3)o2)cc1Cl	16.2%
Cc1ccccc1CN1CCC(C(=O)Nc2ccc(Oc3cccnc3)cc2)CC1	8.05%
Cn1c(N)c(C(=O)COC(=O)/C=C/c2cccc(C(F)(F)F)c2)c(=O)n(C)c1=O	17.7%
CCCC(NC(=O)c1ccco1)c1nc2ccccc2[nH]1 (stereo unspecified)	14.1%
Cc1oc(CC(C)C)c(CN2CCCC2)c1C(=O)O	3.08%
Cc1ccc(Sc2cc(N3CCOCC3)nc(-c3ccccc3)n2)cc1	20.9%
C#CC(CCN1CCCCC1)(OC)c1ccccc1 (stereo unspecified)	7.91%
COC(=O)CNC(=O)c1cc(-c2ccncc2)nc2ccccc12	13.6%
CN(C(=O)COC(=O)CNC(=O)C12CC3CC(CC(C3)C1)C2)c1ccccc1	4.63%
COC(=O)c1ccccc1NS(=O)(=O)c1ccc2[nH]c(=O)[nH]c2c1	5.53%
Cc1ccccc1Nc1nc(-c2cccnc2)cs1	-3.25%
COc1ccc(N2CCN(C(=O)CCSCc3ccccc3F)CC2)cc1	40.2% (active)
Cc1ccc(C(=O)NNC(=O)CSc2nnc3ccccn23)cc1	4.3%
